Screening data: PubChem BioAssay, National Center for Advancing Translational Sciences (NCATS)
Only some compounds are listed: those with a hit (about 0.39% of all), similar ones and a draw of the others.
MmCpn inh – Inhibitors of TCP-1 ring complex (TRiC) of Methanococcus maripaludis (MmCpn): qHTS; Chaperonin Mm-Cpn (Methanococcus maripaludis); purified Mm-Cpn ATPase, ADP Transcreener TR-FRET; Potency, µM (doses to about 76.9 µM), most hits filed as inhibitors; 330,000 tested, 0.031% active; AID 504842, 2011; further: nearly all actives have a fitted effect of over 80% in size
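Purified archaeal Mm-CPN (25nM final) preincubated 10 min at 37degC with compound, then 10uM ATP for 30 min at 37degC; ADP measured by HTRF Transcreener TR-FRET; buffer 30 mM TRIS pH 7.4, 100mM KCl, 5mM MgCl2, 1mM DTT.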
CCT modulator – High-Throughput Screening for Modulators of Cytosolic Chaperonin Activity. purified chaperonin ATPase assay, HTRF ADP detection, 30 min. 360,000 tested, 0.3% active. activity change, % (test concentration not listed), hits read low; in the data active means activity change below about -30%
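TRiC (40 or 20 nM final, by batch activity) in 30 mM Tris pH 7.4, 100 mM KCl, 5 mM MgCl2, 1 mM DTT was treated with compound at 76 uM single dose, then 10 uM ATP, 30 min at 37 °C. ADP was read by HTRF Transcreener.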
Anesthetic bind – qHTS Assay for Identification of Novel General Anesthetics. Ferritin light chain (Equus caballus), P02791. apoferritin/1-aminoanthracene competitive binding, fluorescence. Potency, µM (top dose mostly 77.5 µM), usual class: inhibitors. 350,000 tested, 0.074% active; further: nearly all actives have a fitted effect of over 20% in size
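Steps: apoferritin (10 uM) was premixed with half-saturated 1-AMA in PBS, compounds were pin-transferred, plates stood 10 min at room temperature, fluorescence was read at 380/535 nm, and curves were fitted with a Hill equation.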
ERG Ets-DNA blk – qHTS for Small Molecule Inhibitors of the ERG Ets/DNA interaction; Transcriptional regulator ERG (Homo sapiens), P11308; fluorescence polarization, His-ERG Ets domain / labelled DNA; Potency, µM (top dose mostly 76.9 µM), hits mostly inhibitors; 370,000 tested, 0.028% active; AID 624246, 2012; active means well fitted inhibition curve with a large enough effect in the polarisation, with a control signal flat; inconclusive means small, poorly fitted or top-dose-only effect, or effect the other way, or a change in a side signal; inactive means no such curve, though single readings can be large or run the other way; the % refers to the polarisation;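 further: polarization taken with two DNA probes labelled with fluorescein and Texas red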
Target sequence (P11308 whole entry, looked up, the tested form may be a part): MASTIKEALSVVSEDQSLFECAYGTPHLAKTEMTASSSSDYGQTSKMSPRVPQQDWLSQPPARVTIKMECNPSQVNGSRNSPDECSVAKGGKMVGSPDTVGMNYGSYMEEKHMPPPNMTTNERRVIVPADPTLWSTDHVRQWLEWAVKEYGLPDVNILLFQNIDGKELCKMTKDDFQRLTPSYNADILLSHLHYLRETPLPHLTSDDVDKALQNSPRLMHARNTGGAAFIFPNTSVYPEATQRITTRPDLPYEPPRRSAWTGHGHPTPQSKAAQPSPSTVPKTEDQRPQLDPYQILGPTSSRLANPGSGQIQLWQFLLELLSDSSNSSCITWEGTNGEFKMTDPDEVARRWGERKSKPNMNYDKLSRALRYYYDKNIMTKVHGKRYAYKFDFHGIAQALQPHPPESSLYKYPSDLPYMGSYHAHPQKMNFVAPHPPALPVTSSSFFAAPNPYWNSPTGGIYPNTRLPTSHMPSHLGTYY
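His-tagged ERG Ets domain (1 uM in the protein solution; 300mM KCl, 50mM Tris-HCl, 1mM EDTA, 1mM DTT, pH 7.5) received compound, then a probe mix of 5 nM fluorescein-DNA and 100nM Texas-615-DNA. Fluorescence polarization was read for both dyes.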
Large screens that a line does not name were inactive. Unless noted, the call rests on the fitted dose curve; in most records, active means well fitted curve in the direction sought with a large enough effect; inconclusive means small, poorly fitted or top-dose-only effect, or another doubt; inactive means no such curve, though single readings can be large; an effect the other way counts as inactive or inconclusive.

NCCNCCN	none (no result: MmCpn inh, CCT modulator, ERG Ets-DNA blk)
CC1(CCc2ccccc2)NC(=O)N(CC(=O)Nc2c(F)cccc2F)C1=O (configuration not stated)	CCT modulator -51 (no result: Anesthetic bind)
CCOC(=O)CSc1nc2c(cnn2-c2ccc(F)cc2)c(=O)[nH]1	none
CCOc1cc(/C=C(\C#N)C(N)=O)cc(CSc2ccccc2)c1O	none (no result: MmCpn inh, CCT modulator, ERG Ets-DNA blk)
Fc1ccc(-c2cc(C(F)(F)C(F)F)[nH]n2)cc1	CCT modulator -37
N#CC(C#N)=C(N)/C(C#N)=C/c1ccc2[nH]ccc2c1	none (no result: MmCpn inh, CCT modulator, ERG Ets-DNA blk)
CN(C)CC[C@H](c1ccc(Cl)cc1)c1ccccn1	none (no result: MmCpn inh, CCT modulator, ERG Ets-DNA blk)
COc1ccc(C(=O)c2c[nH]c(C(=O)NCc3ccco3)c2)cc1	none
Cc1cc(C(C)(C)CC(C)(C)C)ccc1OCCOCC[N+](C)(C)Cc1ccccc1	Anesthetic bind 32µM, ERG Ets-DNA blk inconclusive
CCOc1ccc(-c2[nH]ncc2Oc2ccccc2OCC)c(O)c1	CCT modulator -73, Anesthetic bind inconclusive
Cc1nn2c(CN(C(=O)CN3CCOCC3)c3ccccc3)nnc2c2ccccc12	CCT modulator -34
COc1ccc2c(c1OC)C(=O)N(c1ccc(F)cc1)C2	CCT modulator -40
Nc1scn[n+]1Cc1cccc2cccnc12	none
CCN(CC)c1ccc(/C=N/Nc2nc3ccccc3[nH]2)c(O)c1	CCT modulator -31
CC(=O)N(O)C/C=C/c1cccc(Oc2ccccc2)c1	none (no result: MmCpn inh, CCT modulator, ERG Ets-DNA blk)
Cc1cc(S(=O)(=O)NCCN2CCOCC2)c(C)s1	none
O=C(Cn1cc2c(n1)CCCC2)NCCCN1CCN(Cc2ccccc2)CC1	none
CCN(CC)CCn1c2c(c(SCC(=O)Nc3ccccc3Cl)nc1=O)CCC2	CCT modulator -34 (no result: Anesthetic bind)
Cc1c(NC(=O)c2nc3ccccc3nc2N2CCCCC2)cccc1[N+](=O)[O-]	none (no result: MmCpn inh, CCT modulator)
CC[C@H](C)[C@H](NC(=O)[C@H](Cc1ccc(O)cc1)NC(=O)[C@@H](NC(=O)[C@@H](N)CCCN=C(N)N)C(C)C)C(=O)N[C@@H](Cc1cnc[nH]1)C(=O)N1CCC[C@H]1C(=O)N[C@@H](Cc1ccccc1)C(=O)O	none (no result: MmCpn inh, CCT modulator, ERG Ets-DNA blk)
COc1ccc(Cc2nnc(NC(=O)CSc3ccc(C)cc3)s2)cc1	CCT modulator -41
CCC(C)C(NC(=O)C(Cc1ccc(O)cc1)NC(=O)C(N)C(C)C)C(=O)NC(Cc1cnc[nH]1)C(=O)N1CCCC1C(=O)NC(Cc1ccccc1)C(=O)O (configuration not stated)	none (no result: MmCpn inh, CCT modulator, ERG Ets-DNA blk)
CCCC[C@H](NC(C)=O)C(=O)N[C@@H](CCC(=O)O)C(=O)N[C@@H](Cc1cnc[nH]1)C(=O)N[C@H](Cc1ccccc1)C(=O)N[C@@H](CCCN=C(N)N)C(=O)N[C@H](Cc1c[nH]c2ccccc12)C(=O)NCC(N)=O	none (no result: MmCpn inh, CCT modulator, ERG Ets-DNA blk)
COc1ccccc1C(=O)NC1(C(F)(F)F)C(=O)Nc2c1c(=O)[nH]c(=O)n2-c1ccccc1 (configuration not stated)	none (no result: MmCpn inh, CCT modulator)
COc1ccc(-c2noc(-c3ccc(NC4CCCC4)c([N+](=O)[O-])c3)n2)cc1	none (no result: MmCpn inh, CCT modulator)
CCCC12CN3CC(C)(CN(C1)C31CCCCC1)C2=O	CCT modulator -48
CCc1n[nH]c(=S)n1/N=C/c1ccc2c(c1)OCO2	Anesthetic bind inconclusive
CCOC(=O)C1CCCN(C(=O)c2ccccc2NC(=O)C2=C(C)OCCS2)C1 (configuration not stated)	none
CC1(CCc2ccccc2)NC(=O)N(CC(=O)Nc2ccccc2)C1=O (configuration not stated)	none
Cc1ccccc1N1CCN(C(=O)c2ccccc2NC(=O)c2ccccc2C(=O)O)CC1	CCT modulator -66
COc1cccc(C(=O)Nc2c(C)n[nH]c2C)c1	CCT modulator -75 (no result: ERG Ets-DNA blk)
Cc1cc(S(=O)(=O)NCCc2ccccc2)c(C)s1	Anesthetic bind 8.9µM
CCOc1ccc(C(c2c(O)cc(C)n(Cc3ccco3)c2=O)N2CCCCC2)cc1 (configuration not stated)	none (no result: MmCpn inh, CCT modulator)
